Experimental data from PubChem BioAssay AID720690 (Broad Institute, 2013).
Measured potencies and affinities stand elsewhere. A number with no mark means an inactive call.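 Rule for the calls: active = every repeat run showing a signal drop whose fitted half-maximal concentration is at most twice the top tested concentration; inconclusive = repeat runs disagree, or flat partial drop, or poor fit; inactive = the rest.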

Assay: general mammalian cell viability loss – activator set, cherry-pick, cytotoxicity control for miR-122 modulator project, dose response (AID 720690);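 note: 0% = neutral control wells and -100% = MG132 cytotoxic control wells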
Settings: HEK293T viability, CellTiter-Glo luminescence, 48 h; series mostly up to 26 µM; activity change, negative = cytotoxicity: at the top concentration

SMILES | activity change, negative = cytotoxicity
COc1cccc(CNC(=O)C[C@@H]2CC[C@H]3[C@H](COc4ccc(NC(C)=O)cc4C(=O)N3C)O2)c1 | -3.81%
CN1C(=O)c2cc(NC(=O)c3ccccc3F)ccc2OC[C@H]2O[C@@H](CC(=O)NCc3ccc4c(c3)OCO4)CC[C@@H]21 | -4.16%
O=C(CN1CCOCC1)NC[C@@H]1N[C@@H](CO)[C@@H]1c1ccc(-c2ccccc2)cc1 | -1.74% [at 23.5 µM]
CCNC(=O)C[C@H]1CC[C@@H]2[C@H](COc3ccc(NC(=O)Nc4cccc(OC)c4)cc3C(=O)N2C)O1 | 2.23%
